Screens from PubChem.
Only some compounds are listed: those with a hit (about 4.8% of all), similar ones and a draw of the others.
D3 ag = agonists of human D3 dopamine receptor; D3R DiscoveRx beta-arrestin cells, luminescence, 90 min; AID 652048; max activation, %; actives 0.58% (n = 410,000); in the data active = max activation above about 30%
Target sequence (P35462 whole entry, looked up): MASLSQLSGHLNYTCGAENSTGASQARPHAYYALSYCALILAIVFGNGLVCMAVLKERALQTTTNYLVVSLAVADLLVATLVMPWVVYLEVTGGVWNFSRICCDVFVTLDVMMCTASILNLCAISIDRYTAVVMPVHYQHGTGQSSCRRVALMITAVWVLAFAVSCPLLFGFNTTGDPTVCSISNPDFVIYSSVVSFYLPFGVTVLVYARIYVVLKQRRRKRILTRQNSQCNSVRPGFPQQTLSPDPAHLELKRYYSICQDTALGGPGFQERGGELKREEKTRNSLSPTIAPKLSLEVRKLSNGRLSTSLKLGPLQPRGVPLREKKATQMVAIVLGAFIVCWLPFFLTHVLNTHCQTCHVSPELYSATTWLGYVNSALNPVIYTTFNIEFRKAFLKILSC
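Agonist-mode cell screen: cells plated at 1500/well and incubated overnight at 37 °C, then exposed to library compounds for 90 min at 37 °C. Detection reagent was added for 30–60 min at room temperature, and luminescence was read.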
TGFb SMAD3 inh = inhibitors of TGF-b signaling; AID 588855; HepG2 CAGA-GFP TGF-b/SMAD3 reporter, GFP fluorescence, 18 h; TGF-beta stimulated, 500 pg/mL final; Potency, µM (doses to about 46.1 µM), hits mostly inhibitors; actives 1.2% (n = 410,000); also: nearly all actives have a fitted effect of over 65% in size
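Inhibition was scored as loss of TGF-beta-induced (500 pg/mL final, 18 hours, 37 degrees C) GFP in HEPG2 cells carrying a CAGA-GFP reporter, in DMEM with 1% FBS. Well GFP was summed per cell; Activity was normalised to unstimulated and stimulated DMSO wells, then concentration-response fitting.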
ATXN2 expr inh = inhibitors of ATXN2 expression; Potency, µM (top dose mostly 57 µM), hits mostly inhibitors; HEK-293 ATXN2-luciferase reporter, luminescence, 24 h; actives 0.72% (n = 360,000); also: nearly all actives have a fitted effect of over 55% in size
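ATXN2-luciferase reporter cells (luciferase flanked by upstream and downstream ATXN2 gene portions) were treated 24 h at 37 °C with compounds at up to 57 uM. SteadyGlo luminescence gave expression; GF-AFC fluorescence gave viability.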
ATXN viability = viability counter-screen for ATXN expression inhibitors. S2 cells (HEK-293 line with an ATXN2-luciferase reporter) viability, CellTiter-Fluor protease fluorescence, 24 h. Potency, µM (highest dose often 56.7 µM), actives largely listed as cytotoxic. actives 0.49% (n = 400,000); also: nearly all actives have a fitted effect of over 40% in size
D3 antag = blocks the human D3 dopamine receptor; D3R cells, DiscoveRx beta-arrestin luminescence, antagonist mode; active compounds read low; max response, negative = inhibition, %; actives 2.5% (n = 360,000); in the data active = max response below about -50%; inconclusive = no clear call, values can overlap the other calls
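Cells expressing the human receptor were seeded at 1500 cells/well, incubated overnight at 37 degrees C in 5% CO2, then exposed to library compounds with dopamine controls for 90 minutes at 37 degrees C before luminescent detection.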
HepG2 tox = HepG2 cytotoxicity, counter-screen for TGF-b inhibitors; actives 0.76% (n = 410,000); Potency, µM (series often up to 46.1 µM), usual class: cytotoxic; AID 588856; HepG2 CAGA-GFP viability, ATP luminescence, 18 h
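HepG2 CAGA-GFP cells (1000/well, DMEM with 1% FBS) received compound, then TGF-beta at 500 pg/mL final, and were incubated 18 hours at 37 degrees C. Viability was read by CellTiter-Glo luminescence. Media-only wells were set as complete cell-killing and DMSO as no toxicity.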
Large screens that a line does not name were inactive. Unless noted, calls follow the shape of the dose curve; as a rule, active = well fitted curve in the direction sought with a large enough effect; inconclusive = small, poorly fitted or top-dose-only effect, or another doubt; inactive = no such curve, though single readings can be large; an effect the other way counts as inactive or inconclusive.

C=CCc1cccc(C=NNC(=O)CN2CCN(Cc3ccccc3)CC2)c1O	ATXN2 expr inh 19µM (no result: D3 ag, TGFb SMAD3 inh, ATXN viability, D3 antag, HepG2 tox)
COc1ccc(/C=N\NC(=O)CCN2CCN(c3ccccc3)CC2)cc1OC	D3 antag inconclusive
CC1=NN(C(=O)c2csc(C)c2)C(O)(C(F)(F)F)C1 (stereo unspecified)	none
CN1c2ccccc2-c2nc(SCC(=O)Nc3ccccc3)ncc2S1(=O)=O	none (no result: D3 antag)
COc1ccc(/C(N)=N/OC(=O)CCCN2C(=O)c3ccccc3C2=O)cc1OC	D3 ag 41, ATXN2 expr inh inconclusive
Cc1ccc(C)c(-c2ccc(=O)n(Cc3ccc(F)cc3Cl)n2)c1	TGFb SMAD3 inh 12.6µM, ATXN viability inconclusive
COc1ccc(CC(=O)N(Cc2ccccc2)c2cccc(C)c2)cc1OC	none
CCOc1ccccc1OCCNC(C)Cc1ccc(OC)c(S(N)(=O)=O)c1 (stereo unspecified)	none (no result: D3 ag, TGFb SMAD3 inh, ATXN viability, D3 antag, HepG2 tox)
CCN(CC)C(=O)C1=C(C)Nc2nc3ccccc3n2C1c1ccc(Br)cc1 (stereo unspecified)	none (no result: D3 antag)
C=CC(C)(C)c1c(O)c(CC=C(C)C)c(O)c2c(=O)c3ccc(O)c(O)c3oc12	D3 ag 89, TGFb SMAD3 inh 11µM, ATXN2 expr inh inconclusive, ATXN viability 28µM, HepG2 tox 14µM
Cc1cccc(N(Cc2ccccc2)C(=O)CCl)c1	TGFb SMAD3 inh inconclusive, ATXN2 expr inh 0.75µM, ATXN viability 0.53µM
O=c1cc(-c2ccccc2Cl)oc2c([N+](=O)[O-])c(O)cc(O)c12	TGFb SMAD3 inh 13µM, ATXN2 expr inh inconclusive
O=c1nc2ccccc2c2n1CC(CN1CCN(C(c3ccccc3)c3ccccc3)CC1)N2 (stereo unspecified)	ATXN viability inconclusive, D3 antag -77
CCOC(=O)c1ccc(NC(=O)C2COc3ccccc3O2)cc1 (stereo unspecified)	none
CCCCCCCCCCn1c2c(c(=N)c3c1CCC3)CCC2	TGFb SMAD3 inh 13µM, ATXN2 expr inh inconclusive, ATXN viability inconclusive
COc1ccc(CNS(=O)(=O)c2cc(Br)cc3c2N(C(C)=O)C(C)C3)cc1 (stereo unspecified)	D3 antag -89
COc1ccc(CCNc2ncnc3onc(C)c23)c(OC)c1	ATXN2 expr inh inconclusive (no result: D3 antag)
O=C(N/N=C/c1cc(Cl)ccc1O)c1ccc(Br)cc1	ATXN2 expr inh 4.5µM
Cc1nc(-c2cccc(NC(=O)Nc3ccc([N+](=O)[O-])cc3)c2)no1	TGFb SMAD3 inh inconclusive, ATXN2 expr inh 13µM (no result: D3 antag)
O=S(=O)(Nc1ccc(N=Nc2ccccc2)cc1)c1ccccc1	TGFb SMAD3 inh inconclusive, ATXN2 expr inh inconclusive, ATXN viability inconclusive, D3 antag -52
COc1cccc(NC(=O)CSc2nc3c(sc4ccccc43)c(=O)n2CCN(C)C)c1	TGFb SMAD3 inh inconclusive
CC(C)[C@H](N)C(=O)N[C@H]1CCC2C3CC=C4C[C@@H](O)CC[C@]4(C)C3CC[C@@]21C (stereo partly specified)	TGFb SMAD3 inh inconclusive, ATXN viability inconclusive, HepG2 tox 20µM (no result: ATXN2 expr inh)
CCCOc1ccc(CNC(=O)Cn2cc3c(n2)-c2c(oc(C(=O)N4CCOCC4)c2C)CC3)cc1	TGFb SMAD3 inh inconclusive (no result: ATXN2 expr inh, ATXN viability, D3 antag)
COc1cc(NC(=O)CCl)ccc(=O)c1	TGFb SMAD3 inh inconclusive, ATXN viability inconclusive, HepG2 tox 0.71µM (no result: ATXN2 expr inh)
O=C(CNC(=O)C1CCCCC1)OCC(=O)c1ccccc1	none (no result: D3 ag, ATXN2 expr inh, ATXN viability, D3 antag)
OC(c1cccc(Cl)c1)c1nc(-c2ccc(F)c(Cl)c2)cs1 (stereo unspecified)	TGFb SMAD3 inh inconclusive
CCCN1CCC(NC(=O)Nc2ccc(F)cc2F)CC1	D3 antag -53 (no result: ATXN2 expr inh, ATXN viability)
O=C(O)c1ccccc1-c1ccc(C=c2sc3nc4cc(Br)cnc4n3c2=O)o1	D3 antag -55 (no result: ATXN viability)
